ASM inhibitor: human S-ASM enzyme inhibition. placental ASM, HMU-PC fluorogenic substrate, 60 min. 340,000 tested, 0.006% active. P17405. Potency, µM (series often up to 57.5 µM), without a hit: at the highest dose activity change, negative = inhibition, most hits filed as inhibitors; note: potency is the fitted concentration of half-maximal effect
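Human placenta-derived ASM enzyme was preincubated with compound for 10 minutes at room temperature, then given fluorogenic substrate HMU-PC0 (9 uM final) for 60 minutes at 37 °C; a pH 10 stop preceded fluorescence reading at Ex 386/Em 447 nm.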
Vif-A3F inh: inhibitors of Vif-A3F interaction. HeLa A3F-eYFP + Vif (tagged APOBEC3F with the HIV-1 protein that degrades it), YFP fluorescence increase. Potency, µM (titrated, usually from 46.1 µM), for inactives: at the top dose activity, negative = active. 390,000 tested, 0.2% active. AID 602313; note: potency is the fitted concentration of half-maximal effect; % of control where 0% means no effect; nearly all actives have a fitted effect of over 65% in size
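Fluorescence increase (Ex 488/Em 500-530) after overnight compound treatment at 37 deg C flags inhibition of Vif-driven A3F-eYFP loss in stable HeLa A3F-eYFP/Vif cells seeded overnight beforehand.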
ALOX12 inh: ALOX12 (human) lipoxygenase inhibition. AID 1671190. Potency, µM (titrated, usually from 108 µM), without a hit: top-dose activity change, negative = inhibition, actives largely listed as inhibitors. purified 12hLO, xylenol orange hydroperoxide absorbance. P18054. 580,000 tested, 1.1% active; note: potency is the fitted concentration of half-maximal effect; % is set by controls: 0 for no effect and ±100 for the full control effect
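Purified human 12hLO (150 nM final) in 25 mM Hepes, 0.01% Triton X-100, pH 7.0 was preincubated 15 min at room temperature with compound. Then 40 uM arachidonic acid was added, 30 min. Hydroperoxide was read by Fe-XO absorbance ratio 573/405 nm.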
Akt phos inh: Akt phosphorylation inhibition. Neuro2A IGF-stimulated pAkt S473 HTRF, 20 min; stronger effect = lower value. activity change, % for hits at 50 µM. 360,000 tested, 0.32% active; in the data active = activity change below about -80%; inconclusive = mostly about -51% to -80%; note: % is set by controls: 0 for no effect and ±100 for the full control effect
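Neuro2A cells (4,500/well, DMEM with 0.5% FBS) were treated with compound at a single 50 µM final concentration, stimulated with 6 nM IGF for 20 min at 37 °C, and lysed. Phospho-Akt Ser473 was read by HTRF as 665/615 ratio ×10^4.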
TSG101-PTAP inh: blocks PTAP/TSG101 interaction to inhibit HIV-1 budding. AID 493005. 340,000 tested, under 10 active. Potency, µM (highest dose often 115 µM), for the others: at the top dose activity change, negative = inhibition, most hits filed as inhibitors. Q99816. Fluorescence polarization, FITC-PTAP peptide / Tsg101 binding; active = well fitted inhibition curve with a large enough effect in the main read-out, with a control signal flat, not every such curve was filed as active; inconclusive = small, poorly fitted or top-dose-only effect, or effect the other way, or a change in a side signal; inactive = no such curve, though single readings can be large or run the other way; note: potency is the fitted concentration of half-maximal effect; % of control where 0% means no effect
Target sequence (Q99816 whole entry, looked up): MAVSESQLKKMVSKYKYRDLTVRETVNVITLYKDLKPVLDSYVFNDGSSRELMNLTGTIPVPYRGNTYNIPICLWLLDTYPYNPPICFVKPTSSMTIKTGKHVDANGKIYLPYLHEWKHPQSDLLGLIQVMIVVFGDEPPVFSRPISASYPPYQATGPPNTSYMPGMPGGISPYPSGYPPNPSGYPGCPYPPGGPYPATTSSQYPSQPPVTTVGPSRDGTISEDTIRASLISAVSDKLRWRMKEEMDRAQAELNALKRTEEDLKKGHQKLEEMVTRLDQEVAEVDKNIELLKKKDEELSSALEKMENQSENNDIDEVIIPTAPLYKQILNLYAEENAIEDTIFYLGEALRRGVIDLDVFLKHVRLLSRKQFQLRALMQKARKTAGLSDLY
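Compounds were pin-transferred onto Tsg101 binding domain (10 uM final) in HEPES pH 7.5 buffer, then FITC-PTAP peptide was added at 50 nM final. After 20 min at RT, polarization reported peptide displacement across a qHTS concentration series.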
Vif-APOBEC3G blk: blocks the Vif interaction with human APOBEC3G | Q9HC16 | HeLa A3G-eYFP + Vif (tagged APOBEC3G with the HIV-1 protein that degrades it), YFP fluorescence, overnight | Potency, µM (top dose mostly 46.1 µM), without a hit: top-dose activity, negative = active, usual class: inhibitors | 410,000 tested, 0.076% active | AID 602310; note: potency is the fitted concentration of half-maximal effect; % is set by controls: 0 for no effect and ±100 for the full control effect; nearly all actives have a fitted effect of over 60% in size
Target sequence (Q9HC16 whole entry, looked up): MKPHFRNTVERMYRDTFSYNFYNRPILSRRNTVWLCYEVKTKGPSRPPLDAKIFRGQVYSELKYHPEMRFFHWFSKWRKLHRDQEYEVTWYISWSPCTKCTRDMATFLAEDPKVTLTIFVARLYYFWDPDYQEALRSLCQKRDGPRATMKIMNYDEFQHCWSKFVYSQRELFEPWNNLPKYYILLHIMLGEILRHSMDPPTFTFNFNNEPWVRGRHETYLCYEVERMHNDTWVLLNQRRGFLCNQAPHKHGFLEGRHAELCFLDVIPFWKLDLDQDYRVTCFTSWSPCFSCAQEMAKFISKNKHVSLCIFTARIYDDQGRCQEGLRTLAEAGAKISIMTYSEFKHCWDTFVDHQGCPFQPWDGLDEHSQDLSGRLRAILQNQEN
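Read-out is eYFP fluorescence (Ex 488/Em 500-530) from Vif-expressing HeLa A3G-eYFP cells; more signal means A3G escaped Vif-mediated degradation. Cells plated overnight, compound pinned in, incubated overnight at 37 deg C.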
Active calls of the source: *; i = inactive; u = inconclusive; x = no result shown; ! = repeats disagree; [ ] = dose if it differs, or a comment. An excerpt weighted towards active compounds, which were near 1.4% of everything screened. Unless noted, calls come from the whole dose curve; as a rule, active = well fitted curve in the direction sought with a large enough effect; inconclusive = small, poorly fitted or top-dose-only effect, or another doubt; inactive = no such curve, though single readings can be large; an effect the other way counts as inactive or inconclusive.

SMILES | ASM inhibitor | Vif-A3F inh | ALOX12 inh | Akt phos inh | TSG101-PTAP inh | Vif-APOBEC3G blk
Nc1c(C(=O)Nc2ccc(S(=O)(=O)N3CCCC3)cc2)sc2nc3cc4c(cc3cc12)CCC4 | -0.2% | 10µM* | u | i | 0.1% | 12.6µM*
Cc1cc(/C=C2\NC(=S)N(C)C2=O)ccc1N1CCCC1 | 0.4% | u | -20.8% | i | u | 6.31µM*
COc1cc(Cl)c(C)cc1NC(=O)c1cc(=O)n2c(nc3ccccc32)s1 | x | x | 44.7µM* | x | x | x
Cc1ccc(C(=O)N/C(=C\c2ccc(Br)cc2)c2nc(=S)[nH][nH]2)cc1 | u | 0.0% | 15.8µM* | i | -9.0% | -5.9%
COc1ccc(CNC(=O)C(C#N)c2nc3ccccc3nc2N2CCCC2)cc1 (stereo unspecified) | 134.9% | u | 486.7% | -83.6%* | u | -19.2%
N#CCCN(CCC#N)C(=O)c1ccc2c(c1)OCO2 | 4.4% | 2.3% | -17.7% | -106.0%* | 1.6% | 0.6%
Cc1ccc(C2NNC(=O)C2NC(=O)c2ccccc2)cc1 (stereo unspecified) | 4.2% | 5.2% | 25.1µM* | i | 1.2% | -4.3%
C#CCN(C[C@H]1[C@H](OC(=O)NCC2CCCCC2)[C@H](OC(=O)NCC2CCCCC2)C[C@H]2C(=O)N(c3ccccc3)C(=O)[C@@H]12)S(=O)(=O)c1ccc(C)cc1 | x | -4.8% | 44.7µM* | i | x | -4.7%
COc1ccccc1CN(C)C(=O)Cc1nn(C)c(=O)c2ccccc12 | x | x | 0.0% | x | x | x
CCOC(=O)C1CCCN(Cc2ccc(OCc3ccccc3)cc2)C1 (stereo unspecified) | 0.3% | 0.5% | 0.4% | i | -4.9% | 2.3%
Cc1cccc(C)c1-n1nnnc1C1(C)CCC(=O)N1c1ccc(N2CCOCC2)cc1 (stereo unspecified) | x | x | 11.2µM* | i | x | x
CN1C(=O)C(n2ccc3ccccc32)c2cccc(F)c21 (stereo unspecified) | x | x | -24.7% | x | x | x
O=C(Nc1ccccc1)c1cccc(OCc2ccccc2)c1 | x | x | -23.1% | x | x | x
O=C(NC(=S)Nc1ccccc1C(=O)O)c1ccc2ccccc2c1 | 11.7% | -1.3% | 25.1µM* | i | 5.6% | -12.8%
CCOC(=O)c1sc(N2C(=O)C(O)=C(C(=O)c3ccco3)C2c2cccc([N+](=O)[O-])c2)nc1C (stereo unspecified) | 4.3% | 1.0% | 44.7µM* | i | -9.3% | 2.8%
C=CCNC(=S)N/N=C(\C)c1ccc(OC)cc1 | -1.3% | 10µM* | 39.8µM* | i | -0.5% | 1.4%
c1ccc(CN2C[C@@H]3CC[C@H](C2)N(Cc2ccc4nsnc4c2)C3)nc1 | x | x | 79.7% | x | x | x
O=C(O)CCNC(=O)c1ccc(N=Nc2ccc(O)c(C(=O)O)c2)cc1 | x | x | 34.3µM* | x | x | x
Cc1ccc(NS(=O)(=O)c2cc(C)c(C(=O)O)s2)cc1C | x | x | -52.8% | x | x | x
CNc1ccc(C)cc1C(=O)N1CCC2(CCCN(C)CC2)CC1 | x | x | 4.6% | x | x | x
Cc1ccc(-c2[nH]ncc2CNC(C)c2cccs2)cc1 (stereo unspecified) | x | x | -56.8% | x | x | x
Cc1ccc(-c2nc3nc(C)cc(Nc4ccc(N(C)C)cc4)n3n2)cc1 | x | x | -56.0% | x | x | x
COc1ccc(OC)c(C(c2nnnn2CCc2ccccc2)N2CCN(c3ccccc3)CC2)c1 (stereo unspecified) | -1.7% | 5.4% | 0.0% | i | 0.0% | 0.2%
COc1ccc(C(=O)CSc2nnc(-c3ccco3)c(-c3ccco3)n2)cc1 | -8.7% | -11.2% | 20µM* | i | -9.1% | -7.5%
O=C(/C=C/c1c(F)cccc1Cl)N1CCc2ccccc2C1 | -1.2% | -7.6% | 5.62µM* | i | 0.8% | -5.4%
SMILES | ASM inhibitor | Vif-A3F inh | ALOX12 inh | Akt phos inh | TSG101-PTAP inh | Vif-APOBEC3G blk
CCn1c2c(c(=O)n1-c1ccccc1)CCN(CCCc1ccccc1)C2 | x | x | 28.2µM* | x | x | x
O=C(NCc1ccccc1)C(c1ccc(C(F)(F)F)cc1)n1c(=O)c(-c2ccco2)nc2ccccc21 (stereo unspecified) | x | x | 5.01µM* | i | x | x
COC12CC(=O)C(C(C)=O)=C(O)C1(C)c1c(O)c(C)c(O)c(C(C)=O)c1O2 (stereo unspecified) | x | x | 39.8µM* | x | x | x
O=C(O)c1ccc(Cl)cc1Nc1nc2cc(Cl)ccc2o1 | 16.9% | 9.7% | 8.91µM* | i | -7.8% | -4.9%
N#Cc1nc(-c2cccc3ccccc23)oc1NCc1ccc2c(c1)OCO2 | x | x | 31.6µM* | x | x | x
CCCCNC(=S)N/N=C/c1cc(C)ccc1C | -2.5% | -4.5% | 50.1µM* | i | -1.5% | -0.4%
Cc1ccc2nc(N3C(=O)C(O)=C(C(=O)c4ccc(C)o4)C3c3ccco3)sc2c1 (stereo unspecified) | 17.8% | 2.1% | 0.562µM* | i | -7.9% | -2.1%
O=C(O)Cc1sc(-c2ccccc2)nc1-c1ccccc1 | 14.0% | -2.4% | 12.3% | i | -2.5% | -4.1%
CC(=O)N1CCC2(CC1)CC(=O)c1ccc(OCC(=O)NC3Cc4ccccc4C3)cc1O2 | x | x | 13.3% | x | x | x
Nc1nc2c(s1)C(c1cccc(F)c1)CC(=O)N2 (stereo unspecified) | x | x | 15.8µM* | x | x | x
Fc1cccc(F)c1CN1CCN(c2ncccn2)CC1 | 1.7% | -14.0% | -8.8% | i | -3.3% | 1.1%
COCCN1C[C@H]2CN(Cc3ccc(C(=O)O)cc3)CCN2C1=O | x | x | 28.2µM* | x | x | x
CC(Sc1ccc(C(F)(F)F)cn1)C(=O)Nc1ccc(F)cc1 (stereo unspecified) | x | x | -28.9% | x | x | x
N[C@@H](Cc1cc(I)c(O)c(I)c1)C(=O)O | 0.2% | 16.4% | 0.51µM*! | i | -1.4% | 1.7%
COc1ccc(Cl)cc1NC(=S)NCCSc1ccc(C)cc1 | -1.7% | 2.6% | 44.7µM* | i | -2.5% | -1.3%
COc1ccc(/C=C2/C(=O)ON=C2c2ccccc2)cc1OC | -1.2% | x | u | i | -10.8% | -26.4%
C/C(=N\Nc1nc(C)cc(-c2ccccc2)n1)c1ccc(F)cc1 | -6.7% | 20µM* | 29.6% | i | -3.4% | 1.2%
CCCC1CCC(=O)O1 (stereo unspecified) | x | x | 3.8%[176 µM] | x | x | x
COC(=O)[C@H](C)NC(=O)NCc1ccc(F)cc1 | 3.6% | -9.0% | -8.9% | -81.8%* | -5.8% | -1.3%
Cc1cccc(-n2c(Cc3ccccc3)nnc2SCC(=O)N2CCOCC2)c1 | -1.8% | -3.3% | 0.0%[57.4 µM] | i | -0.2% | -0.2%
Cc1cc(Br)ccc1SCC(=O)OCC(O)=C(C#N)c1nc2ccccc2[nH]1 | -1.7% | -14.9% | -9.7% | i | 2.0% | 0.6%
CS(=O)(=O)c1ccc2c(c1)sc1nc(=O)c(/C=C3/C=CC(=O)C(O)=C3)c(N)n12 | -1.7% | -20.8% | 0.0% | i | 37.6% | 4.3%
COCCn1c(=O)[nH]c2cc(C(=O)NCCN3CCN(c4cccc(Cl)c4)CC3)ccc2c1=O | 111.2% | 3.4% | -21.7% | -118.1%* | -5.7% | 0.0%
Cc1nc(C)c(CC(=O)Nc2nnc(C3CCCCC3)s2)c(=O)[nH]1 | x | x | 22.8% | x | x | x
C/C(=N\NC(=S)NC(C)C)c1ccccc1 | 2.4% | u | u | i | -2.6% | 2.5%
